Records with an inconclusive call do not appear. A number with no mark means an inactive call. Calls follow the shape of the dose curve; as a rule, active = well fitted inhibition curve with a large enough effect; inconclusive = small, poorly fitted or top-dose-only effect; inactive = flat fitted curve, though single readings scatter.
System: Zika virus NS2B-NS3 protease
Assay: Primary screen GU AMC qHTS for Zika virus inhibitors (AID 1347154);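 also: 0% = no-inhibitor control and -100% = no-enzyme control; nearly all actives have a fitted effect of over 70% in size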
Settings: Zika NS2B-NS3 unlinked protease, AMC fluorogenic substrate; series mostly up to 54.1 µM; activity change, negative = inhibition: at the top concentration
Source text: Avindra Nath, Ph.D., National Institute of Neurological Disorders and Stroke (NINDS), Bethesda, MD
Radhakrishnan Padmanabhan, Ph.D., Georgetown University (GU), Washington D.C.
Zika Virus causes congenital defects, including microcephaly and is associated with Guillain-Barre syndrome, eningoencephalitis and myelitis in infected adult. […] Using a target-based approach, we hope to establish a screening paradigm to uncover novel, cell-active NS2B-NS3 protease (Zika Virus) specific inhibitors from NCATS' collection of small molecules using qHTS.
Early Translation Branch (ETB)
National Center for Advancing Translational Sciences (NCATS), Rockville, MD
National Institute of Health (NIH), Bethesda, Maryland
Padmanabhan lab provided the NS2B hydrophilic domain and NS3 protease domain in a noncovalent complex used for the unlinked assay. Control compound aprotinin is obtained from Thermo Scientific (#78432; Waltham, Massachusetts). NS2B-NS3 AMC substrate (Bz-Nle-Lys-Arg-Arg-AMC; Nle-KRR-AMC) purchased from Bachem (#I-1995; Torrance, CA). Ac-VKTGKR-AMC purchased from Genscript or Bachem, Ac-FAAGKR-AMC purchased from Genscript, Ac-GLVKRR-AMC purchased from Genscript, Ac-LKKR-AMC purchased from Genscript.
GU AMC unlinked NS2B-NS3 protease qHTS protocol
Briefly, 3 microL of Zika virus unlinked NS2B-NS3 protease (25 nM for linked final concentration), in assay buffer (10 mM Tris-HCl pH 8.0 with 0.01% Tween 20) was dispensed into a 1,536-well solid-bottom black plate (Greiner Bio One, Monroe, NC). […] Plates were then read immediately on a ViewLux High-throughput CCD imager (PerkinElmer, Waltham, MA) equipped with standard UV fluorescence optics (340(30) nm excitation, 450(20) nm emission) then incubated (room temperature, protected from light) for 15 minutes (~20% conversion). The change in fluorescence intensity over the 15-minute reaction period was normalized against no-inhibitor and no-enzyme controls and the resulting percent inhibition data were fitted to a 4-parameter Hill equation. Aprotinin was used as the intraplate control.

SMILES	activity change, negative = inhibition
CC(=O)NC(CS)C(=O)O (stereo not given)	-23.4%
CC1(C)[C@H](O[C@H]2O[C@H](C(=O)O)[C@@H](O)[C@H](O)[C@H]2O[C@@H]2O[C@H](C(=O)O)[C@@H](O)[C@H](O)[C@H]2O)CC[C@@]2(C)[C@H]1CC[C@]1(C)[C@H]2C(=O)C=C2[C@H]3C[C@@](C)(C(=O)O)CC[C@]3(C)CC[C@]21C	9.9%
CN(N=O)C(=O)N[C@H]1C(O)OC(CO)[C@@H](O)[C@H]1O (stereo not given in full)	8.04%
CN(C)CC[C@H](c1ccc(Cl)cc1)c1ccccn1	-10.9%
COC1=C2C[C@@H](C)C[C@H](OC)[C@@H](O)[C@@H](C)C=C(C)[C@H](OC(N)=O)[C@@H](OC)C=CC=C(C)C(=O)NC(=CC1=O)C2=O	-22.6%
O=C(C=CC#Cc1cccc(NS(=O)(=O)c2ccccc2)c1)NO	-6.43%
CC(=O)ON=C1C(c2c(O)[nH]c3cc(Br)ccc23)=Nc2ccccc21	3.17%
COc1cc(C(C)C)c(Oc2cnc(NC(CO)CO)nc2N)cc1I	1.4%
CCc1c(O)cc(O)c(C(=O)c2ccc(OCCN3CCOCC3)c(OC)c2)c1CC(=O)N(CCOC)CCOC	-3.25%
Cn1cc(C[C@@H](N)C(=O)O)c2ccccc21	3.43% [at 25.8 µM]
Nc1ccc(C(=O)Nc2cccc(-c3nc(N4CCOCC4)c4oc5ncccc5c4n3)c2)cn1	-20.6%
CC(C)C[C@H](NC(=O)[C@@H](NC(=O)c1cccc(-c2ccccc2)n1)[C@@H](C)O)B(O)O	-4.08%
CC(C)C[C@H](NC(=O)CNC(=O)c1cc(Cl)ccc1Cl)B1OC(=O)CC(CC(=O)O)(C(=O)O)O1 (stereo not given in full)	2.52%
CC(C)(C)c1nc2c3cc[nH]c(=O)c3c3cc(F)ccc3c2[nH]1	2.74%
CCCCCCCCc1ccc(CCC(N)(CO)CO)cc1	15.2%
COc1ccc(C[C@@H](C)[C@@H](C)Cc2ccc(OC)c(OC)c2)cc1OC	-4.56%
CC(C(C)N1CC(=O)NC(=O)C1)N1CC(=O)NC(=O)C1 (stereo not given)	-7.21%
CC(=O)C1=C(O)C=C2Oc3c(C(C)=O)c(O)c(C)c(O)c3C2(C)C1=O (stereo not given)	-10.7%
C[C@H](O)[C@@H]1C(=O)N2C(C(=O)O)=C(S[C@@H]3CN[C@H](CNS(N)(=O)=O)C3)[C@@H](C)[C@@H]12	18.9%
C[C@H](NCc1ccc(OCc2cccc(F)c2)cc1)C(N)=O	1.87%

SMILES	activity change, negative = inhibition
OCC(O)C(O)C(O)CO (stereo not given)	12.7%
OC[C@@H](O)[C@@H](O)[C@H](O)[C@@H](O)CO	16.4%
NS(=O)(=O)OC[C@@H]1C[C@@H](n2ccc3c(N[C@H]4CCc5ccccc54)ncnc32)C[C@H]1O	10.7%
O=C(CN1C(=O)C2(CCCC2)NC[C@H]1c1cc(F)cc(F)c1)Nc1ccc2c(c1)C[C@@]1(C2)C(=O)Nc2ncccc21	2.16%
CN[C@H]1[C@@H](O)[C@@H]2O[C@@H]3O[C@H](C)CC(=O)[C@]3(O)O[C@@H]2[C@@H](NC)[C@H]1O	-7.51%
Cc1cnn(C)c1C(=O)Nc1cc(Nc2ccc3c(C=Cc4ccccn4)n[nH]c3c2)ccc1F	5.61%
COc1cc2c(cc1OC)[C@@H]1C(=O)c3ccc4c(c3O[C@@H]1CO2)C=CC(C)(C)O4	1.25%
C#Cc1cccc(Nc2ncnc3cc(OCCOC)c(OCCO)cc23)c1	1.33%
C[C@]12CC[C@@H]3c4ccc(O)cc4CC[C@H]3[C@H]1CC[C@H]2O	8.13%
Cn1cc(-c2ccc3ncc(Cc4ccc5ncccc5c4)n3n2)cn1	304%
C=CC(=O)Nc1ccc2ncnc(Nc3ccc(OCc4cccc(F)c4)c(Cl)c3)c2c1	-4.32%
CCC[C@H]1C[C@H](C(=O)N[C@@H]([C@@H]2O[C@@H](SC)[C@@H](O)[C@@H](O)[C@@H]2O)[C@H](C)Cl)N(C)C1	11.4%
CCN(CC)Cc1ccc2cc(COC(=O)Nc3ccc(C(=O)NO)cc3)ccc2c1	-2.9%
O=C(Nc1cccc(Nc2ncc(Br)c(NCCc3cnc[nH]3)n2)c1)N1CCCC1	3.32%
c1cc(CN2CCCNCCNCCCNCC2)ccc1CN1CCCNCCNCCCNCC1	3.64%
Oc1ccc(-c2ccc(-c3cc(Nc4cccc(CNC5CC5)c4)n[nH]3)cc2)c(O)c1	-3.06%
C=CC1=C(C(=O)O)N2C(=O)[C@@H](NC(=O)C(=NO)c3csc(N)n3)[C@H]2SC1	3.22%
CS[C@H]1SC[C@@H]2C(=O)N(C)[C@H](C(C)C)C(=O)OC[C@H](NC(=O)c3cnc4ccccc4n3)C(=O)N[C@H](C)C(=O)N(C)[C@@H]1C(=O)N(C)[C@H](C(C)C)C(=O)OC[C@H](NC(=O)c1cnc3ccccc3n1)C(=O)N[C@H](C)C(=O)N2C	-1.7%
Cc1cc(Nc2ncc3c(n2)N(C)C(=O)N(c2cc(NC(=O)c4cccc(C(F)(F)F)c4)ccc2C)C3)n(C)n1	18%
COc1cc(OC)cc(-c2ccc3ncc4ccc(=O)n(-c5ccc(N6CCNCC6)c(C(F)(F)F)c5)c4c3c2)c1	2.52%

From PubChem BioAssay (NCATS)
